# Results as given in PubChem BioAssay (EPA / NIEHS).
# Values joined by “and” are separate entries in the source; they are usually repeats but may differ in a detail not shown here. Equal values may be shown once. Some structures have more than one record in an assay (separate samples or runs), and their calls can disagree. Active and inactive are the calls of the source. The calls were made as follows: active = hit-call score of the fitted dose curve at least 0.9, where 1 is the maximum; inactive = score below 0.9.
# Read-out: Intercellular Adhesion Molecule 1 (ICAM1), ICAM1 (gene 3383)
# Assay: BSK_hDFCGF_ICAM1: BioMAP Diversity Plus: hDFCGF Assay for Intercellular Adhesion Molecule 1 (ICAM1) Biomarker Activity (AID 2284287)
# Conditions: primary human foreskin fibroblasts
# Summary of the method: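 Primary human foreskin fibroblasts (hDFCGF system) dosed with chemical; ICAM-1 quantified by ELISA at 24 h relative to DMSO. Parallel SRB total-protein staining to assess overt cytotoxicity.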
Structure (SMILES),outcome,AC50
O=C(CC(=O)C(F)(F)C(F)(F)C(F)(F)F)c1cccs1,inactive,
O=P(O)(O)CCC(F)(F)C(F)(F)C(F)(F)C(F)(F)C(F)(F)C(F)(F)C(F)(F)C(F)(F)F,inactive,25.7 µM (active)
O=C(O)C(F)(F)OC(F)(F)C(F)(F)OC(F)(F)C(F)(F)OC(F)(F)C(F)(F)C(F)(F)C(F)(F)F,,19.7 µM (active) and 17.2 µM (active)
C=CC(=O)OCCC(F)(F)C(F)(F)C(F)(F)C(F)(F)C(F)(F)C(F)(F)C(F)(F)C(F)(F)F,inactive,1.19 µM (active)
Oc1ccc(Cc2ccccc2O)cc1,inactive,
O=S(=O)(O)C(F)(F)C(F)(F)C(F)(F)C(F)(F)C(F)(F)C(F)(F)C(F)(F)C(F)(F)C(F)(F)C(F)(F)F,inactive,
OCC(F)(F)C(F)(F)C(F)(F)C(F)(F)C(F)(F)C(F)(F)C(F)(F)C(F)(F)C(F)(F)C(F)(F)C(F)(F)F,inactive,
Oc1c(Cl)cc(Cl)cc1Sc1cc(Cl)cc(Cl)c1O,,2.56 µM (active) and 2.73 µM (active)
O=C(O)CCC(F)(F)C(F)(F)C(F)(F)C(F)(F)C(F)(F)C(F)(F)F,inactive,
O=C1NS(=O)(=O)c2ccccc21,inactive,
CN(Cc1cnc2nc(N)nc(N)c2n1)c1ccc(C(=O)N[C@@H](CCC(=O)O)C(=O)O)cc1,inactive,
O=P(O)(O)CCC(F)(F)C(F)(F)C(F)(F)C(F)(F)C(F)(F)C(F)(F)F,inactive,
CN(CCO)S(=O)(=O)C(F)(F)C(F)(F)C(F)(F)C(F)(F)C(F)(F)C(F)(F)C(F)(F)C(F)(F)F,inactive,
O=C(O)CCC(F)(F)C(F)(F)C(F)(F)C(F)(F)C(F)(F)F,inactive,
CCCCCCCCCCCC,,11.7 µM (active) and 10.3 µM (active)

# Read-out: CD40, CD40 (gene 958)
# Assay: BSK_IMphg_CD40: BioMAP Diversity Plus: IMphg Assay for CD40 Biomarker Activity (AID 2284288)
# Conditions: primary human endothelial cells with macrophages
# Summary of the method: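 Venular endothelial cells co-cultured with macrophages (human primary), CD40 measured by ELISA 24 h after dosing. Positive-direction fit vs DMSO baseline; cytotoxicity tracked by SRB total-protein staining in parallel cultures.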
Structure (SMILES),outcome,AC50
O=C(CC(=O)C(F)(F)C(F)(F)C(F)(F)F)c1cccs1,inactive,
O=P(O)(O)CCC(F)(F)C(F)(F)C(F)(F)C(F)(F)C(F)(F)C(F)(F)C(F)(F)C(F)(F)F,inactive,
O=C(O)C(F)(F)OC(F)(F)C(F)(F)OC(F)(F)C(F)(F)OC(F)(F)C(F)(F)C(F)(F)C(F)(F)F,,42.4 µM (active) and 40.9 µM (active)
C=CC(=O)OCCC(F)(F)C(F)(F)C(F)(F)C(F)(F)C(F)(F)C(F)(F)C(F)(F)C(F)(F)F,inactive,
O=S(=O)(O)C(F)(F)C(F)(F)C(F)(F)C(F)(F)C(F)(F)C(F)(F)C(F)(F)C(F)(F)C(F)(F)C(F)(F)F,,10.6 µM (active) and 6.06 µM (active)
OCC(F)(F)C(F)(F)C(F)(F)C(F)(F)C(F)(F)C(F)(F)C(F)(F)C(F)(F)C(F)(F)C(F)(F)C(F)(F)F,,1.35 µM (active)
O=C(O)CCC(F)(F)C(F)(F)C(F)(F)C(F)(F)C(F)(F)C(F)(F)F,inactive,
CN(Cc1cnc2nc(N)nc(N)c2n1)c1ccc(C(=O)N[C@@H](CCC(=O)O)C(=O)O)cc1,inactive,
O=P(O)(O)CCC(F)(F)C(F)(F)C(F)(F)C(F)(F)C(F)(F)C(F)(F)F,inactive,
CN(CCO)S(=O)(=O)C(F)(F)C(F)(F)C(F)(F)C(F)(F)C(F)(F)C(F)(F)C(F)(F)C(F)(F)F,inactive,
O=C(O)CCC(F)(F)C(F)(F)C(F)(F)C(F)(F)C(F)(F)F,inactive,

# Read-out: TIMP metallopeptidase inhibitor 2 (TIMP2), TIMP2 (gene 7077)
# Assay: BSK_hDFCGF_TIMP2: BioMAP Diversity Plus: hDFCGF Assay for TIMP metallopeptidase inhibitor 2 (TIMP2) Biomarker Activity (AID 2284289)
# Conditions: primary human foreskin fibroblasts
# Summary of the method: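 Primary human foreskin fibroblasts in the hDFCGF system, dosed for 24 h; TIMP-2 level measured by ELISA, fitted in the positive direction against DMSO; cytotoxicity checked in parallel by sulforhodamine B total protein staining.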
Structure (SMILES),AC50,outcome
O=C(CC(=O)C(F)(F)C(F)(F)C(F)(F)F)c1cccs1,7.8 µM (active),inactive
O=P(O)(O)CCC(F)(F)C(F)(F)C(F)(F)C(F)(F)C(F)(F)C(F)(F)C(F)(F)C(F)(F)F,,inactive
O=C(O)C(F)(F)OC(F)(F)C(F)(F)OC(F)(F)C(F)(F)OC(F)(F)C(F)(F)C(F)(F)C(F)(F)F,7.91 µM (active) and 7.94 µM (active),
C=CC(=O)OCCC(F)(F)C(F)(F)C(F)(F)C(F)(F)C(F)(F)C(F)(F)C(F)(F)C(F)(F)F,,inactive
Oc1ccc(Cc2ccccc2O)cc1,,inactive
O=S(=O)(O)C(F)(F)C(F)(F)C(F)(F)C(F)(F)C(F)(F)C(F)(F)C(F)(F)C(F)(F)C(F)(F)C(F)(F)F,,inactive
OCC(F)(F)C(F)(F)C(F)(F)C(F)(F)C(F)(F)C(F)(F)C(F)(F)C(F)(F)C(F)(F)C(F)(F)C(F)(F)F,,inactive
Oc1c(Cl)cc(Cl)cc1Sc1cc(Cl)cc(Cl)c1O,2.33 µM (active) and 1.67 µM (active),
O=C(O)CCC(F)(F)C(F)(F)C(F)(F)C(F)(F)C(F)(F)C(F)(F)F,,inactive
O=C1NS(=O)(=O)c2ccccc21,,inactive
CN(Cc1cnc2nc(N)nc(N)c2n1)c1ccc(C(=O)N[C@@H](CCC(=O)O)C(=O)O)cc1,,inactive
O=P(O)(O)CCC(F)(F)C(F)(F)C(F)(F)C(F)(F)C(F)(F)C(F)(F)F,,inactive
CN(CCO)S(=O)(=O)C(F)(F)C(F)(F)C(F)(F)C(F)(F)C(F)(F)C(F)(F)C(F)(F)C(F)(F)F,30.1 nM (active) and 23.8 nM (active),
O=C(O)CCC(F)(F)C(F)(F)C(F)(F)C(F)(F)C(F)(F)F,,inactive
CCCCCCCCCCCC,12.6 µM (active) and 5.39 µM (active),
